From PubChem BioAssay (NCI) come the findings set out here.

Assay [1] can be described thus: NCI Yeast Anticancer Drug Screen. Data for the rad50 strain (AID 155).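 Also: 0% = growth of vehicle-only cultures of the same strain.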 The following applies: S. cerevisiae rad50 strain growth inhibition; at 50.0 µM; hits give high values. A digest of the protocol:
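Cells are treated with compound, grown, and their growth is then scored against vehicle-only cultures of the same repair-deficient yeast strain.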

Assay [2] can be described thus: NCI Yeast Anticancer Drug Screen. Data for the mec2-1 strain (AID 157). Particulars: S. cerevisiae mec2-1 strain, at 50.0 µM, hits give high values. The essentials:
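Strain: mec2-1 (DNA repair/cell cycle alteration). Compound exposure, then growth measured; inhibition expressed relative to vehicle.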

Assay [3] can be described thus: NCI Yeast Anticancer Drug Screen. Data for the sgs1 mgt1 strain (AID 161).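 Also: 0% = growth of cultures given vehicle only.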 The following applies: S. cerevisiae sgs1 mgt1 strain, at 50.0 µM, hits give high values. The essentials:
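Read-out: growth inhibition vs vehicle controls. Cells: mutant yeast strain deficient in DNA damage repair.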

A short description of assay [4]: NCI Yeast Anticancer Drug Screen. Data for the cln2 rad14 strain (AID 165).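 Also: 0% = growth equal to vehicle treated cultures.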 The following applies: S. cerevisiae cln2 rad14 strain, at 50.0 µM, hits give high values. A digest of the protocol:
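Compounds are applied to the cln2 rad14 yeast strain, and growth is then compared with that of vehicle-treated cultures to give inhibition.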

Assay [5] is described as follows: NCI Yeast Anticancer Drug Screen. Data for the bub3 strain (AID 167). Particulars: S. cerevisiae bub3 mutant strain, at 50.0 µM, hits give high values. The essentials:
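Part of a panel of yeast mutants defective in DNA damage repair or cell cycle regulation. Each strain is grown with compound, and inhibition is calculated relative to solvent-treated cultures.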

Assay [6] can be described thus: NCI Yeast Anticancer Drug Screen. Data for the mlh1 rad18 strain (AID 175). The following applies: S. cerevisiae mlh1 rad18 strain growth inhibition; at 50.0 µM; hits give high values. A digest of the protocol: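 Read-out is yeast growth inhibition, calculated against vehicle-only controls. The compound was applied to a strain engineered with DNA damage repair alterations.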

This is part of a sample that, as a whole, favours compounds with a hit. Of some 79,000 tested, about 15% had one in any assay. A number with no mark means an inactive call. Active and inactive are the calls of the source. Rule as the data show it: active = growth inhibition above about 70%; inactive = the rest.

With `O=P1(N2CCOCC2)OC(c2ccccc2)=CCN1c1ccc(Cl)cc1` (stereo not given), the growth inhibition in assay [1] was -8.9%; in assay [2], 1.3%; in assay [3], -1.85%; in assay [4], -20.1%; in assay [5], 5.2%; in assay [6], 6.55%.
Turning to `O=C(/C=C/c1ccc([N+](=O)[O-])cc1Cl)Nc1cccc(S(=O)(=O)F)c1`, the growth inhibition in assay [1] was 6%; in assay [2], 16.8%; in assay [3], -0.35%; in assay [4] it was 18.2%; in assay [5] it was -6.3%; in assay [6], -8.2%.
Regarding `C=CCc1cc(-c2cc(CC=C)c(O)c(CN(CCCl)CCCl)c2)cc(CN(CCCl)CCCl)c1O`, the growth inhibition in assay [1] is 41.5%; in assay [2] it was 49.8%; in assay [3], 47.1%; in assay [4] it was 43.1%; in assay [5] it was 60%; in assay [6] it was 44.1%.
As to `[Cl][Cd][Cl]`, the growth inhibition in assay [1] was 54.5%; in assay [2], 25.5%; in assay [3] it was 2.6%; in assay [4], 35.5%; in assay [5], 13.2%; in assay [6], 2.15%.
Regarding `[Cl][Pt+2][Cl].[NH-]c1ccc(Cl)cc1[NH-]`, the growth inhibition in assay [1] is 9.7%; in assay [2] it was -11.9%; in assay [3], -3.05%; in assay [4] it was 8.15%; in assay [5], -11.1%; in assay [6], 7.5%.
With `[Ni+2].[S-]CC[S-]`, the growth inhibition in assay [1] was 0.4%; in assay [2], 12.4%; in assay [3], -8.75%; in assay [4], 1.95%; in assay [5], 0.4%; in assay [6], -4.85%.
For the molecule `CC12CCC(O)CC1CCC1C2CCC2(C)C(C3=CC(=O)OC3)CCC12O` (stereo not given), the growth inhibition in assay [1] was -42.8%; in assay [2], -33.6%; in assay [3], -18.8%; in assay [4] it was -10.2%; in assay [5] it was -23.2%; in assay [6] it was -20.1%.
For the molecule `CSP(=S)(SC(C)C)SC(C)C`, the growth inhibition in assay [1] is 13.7%; in assay [2] it was 5.75%; in assay [3], 13.2%; in assay [4] it was 3.8%; in assay [5] it was 0.5%; in assay [6] it was 29.3%.
Regarding `Nc1cc(C(=O)O)ccc1O.[Cl][Sn][Cl]`, the growth inhibition in assay [1] was 2.2%; in assay [2], -4.15%; in assay [3], -6.4%; in assay [4] it was -45.8%; in assay [5], -1.65%; in assay [6], -19.4%.
Turning to `c1cc[c]([Sn]2([c]3ccccc3)[O]CCNCC[O]2)cc1`, the growth inhibition was -13.1% in assay [1]; -14.4% in assay [2]; 10.4% in assay [3]; -14.9% in assay [4]; -48.7% in assay [5]; -74.4% in assay [6].
Take `CCCCCCCCCC[As](=O)(O)O`: the growth inhibition is 41.8% in assay [1]; 22.2% in assay [2]; 8.6% in assay [3]; 21.9% in assay [4]; 18.9% in assay [5]; 16.9% in assay [6].
With `O=C(CF)NCCCl`, the growth inhibition in assay [1] is -3.45%; in assay [2], -8.8%; in assay [3], -1.65%; in assay [4], 9.5%; in assay [5] it was 9.65%; in assay [6], 1.45%.
With `CN(C)CCO`, the growth inhibition was -21.4% in assay [1]; 11.5% in assay [2]; 4.55% in assay [3]; -1.65% in assay [4]; 23.4% in assay [5]; 35.4% in assay [6].
For the molecule `O=[N+]([O-])NC1=NCCN1CCO`, the growth inhibition in assay [1] is -8.85%; in assay [2] it was -3.95%; in assay [3], -2.15%; in assay [4] it was -16.6%; in assay [5] it was -26.1%; in assay [6] it was -18.9%.
For `CC(C)(C)C1COP(=O)(Oc2ccccc2)OC1` (stereo not given), the growth inhibition in assay [1] was 2.35%; in assay [2] it was 7.55%; in assay [3], -4.5%; in assay [4], -13.8%; in assay [5] it was 19.4%; in assay [6], 3.6%.
Take `N#Cc1ccccc1Cl`: the growth inhibition was 8.05% in assay [1]; -8.4% in assay [2]; 5.45% in assay [3]; 20.7% in assay [4]; 24.2% in assay [5]; 40% in assay [6].
As to `CN1C2CCC1CC(OC(=O)C1CCC(C(=O)OC3CC4CCC(C3)N4C)(c3ccccc3)c3ccccc31)C2` (stereo not given), the growth inhibition is -45% in assay [1]; -23.9% in assay [2]; -35.3% in assay [3]; -29.9% in assay [4]; -34.4% in assay [5]; -36.7% in assay [6].
`CCN(CC)CC(=O)c1ccccc1`: the growth inhibition in assay [1] was -24.1%; in assay [2], -8.85%; in assay [3], -21.2%; in assay [4], 9.45%; in assay [5] it was 3.15%; in assay [6] it was -45.7%.
Regarding `O=C(O)COc1nc(Cl)c(Cl)cc1Cl`, the growth inhibition was 3.3% in assay [1]; 6% in assay [2]; 12.5% in assay [3]; -1.75% in assay [4]; 15.6% in assay [5]; 1.15% in assay [6].
In the case of `CC(=O)c1ccc(NC(O)C(Cl)(Cl)Cl)cc1` (stereo not given), the growth inhibition in assay [1] is 5.75%; in assay [2] it was 18.9%; in assay [3], -0.25%; in assay [4] it was -12.2%; in assay [5], 18.8%; in assay [6] it was 22.4%.
In the case of `COc1ccc2c(c1)CC(CN1CCC3(CC1)C(=O)NCN3c1ccccc1)O2` (stereo not given), the growth inhibition is 76.7% (active) in assay [1]; 57% in assay [2]; 86.4% (active) in assay [3]; 79% (active) in assay [4]; 78.5% (active) in assay [6].
